Test results published in PubChem BioAssay AID1159580 (chemical genetic matrix, 2015).
About 2,000 (36%) of roughly 5,500 compounds were called active. Not shown: some 18% with an inconclusive outcome. No stated cut-off is given here; in the data, active means normalized growth mostly below about 0.91 (no sharp cut-off); inconclusive means no clear call, values can overlap the other calls; inactive means mostly above about 0.92. Some of the results follow.

Test: chemical genetic growth profiling, strain panel (AID 1159580);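 further: tested at 20 µM; growth read once vehicle control cultures reached saturation at 30 °C; 1 = growth at the plate median or of vehicle wells; lower values mean less growth of the strain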
Conditions: S. cerevisiae deletion strains, growth OD

Measured: normalized growth

CC(C1OC(C)(C)C(O)C1O)[C@@H]1CC[C@]2(C)C3=CCC4C(C)(C)C(=O)CC[C@]4(C)C3CC[C@@]12C (stereo partly drawn)
active: locus YLR320W, strain mms22, hits give low values 0.877 | locus YLR418C, strain cdc73, hits give low values 0.79 | locus YNL071W, strain lat1, hits give low values 0.906 | locus YNL233W, strain BNI4, hits give low values 0.867 | locus YOR184W, strain ser1, hits give low values 0.868
inactive: locus YAL013W, strain DEP1, hits give low values 0.979 | locus YAL021C, strain ccr4, hits give low values 1.02 | locus YAL026C, strain drs2, hits give low values 0.987 | locus YAL030W, strain snc1, hits give low values 1 | locus YBL061C, strain skt5, hits give low values 0.978 | locus YBR009C, strain hhf1, hits give low values 0.946 | locus YBR021W, strain FUR4, hits give low values 1.06 | locus YBR023C, strain chs3, hits give low values 0.985 | locus YBR171W, strain sec66, hits give low values 0.985 | locus YBR229C, strain ROT2, hits give low values 1.02 | locus YBR231C, strain swc5, hits give low values 0.971 | locus YBR279W, strain paf1, hits give low values 0.995 | locus YCL011C, strain gbp2, hits give low values 0.981 | locus YCL016C, strain dcc1, hits give low values 0.989 | locus YCL029C, strain bik1, hits give low values 1.01 | locus YCL061C, strain MRC1, hits give low values 0.995 | locus YCL069W, strain vba3, hits give low values 0.994 | locus YCR088W, strain abp1, hits give low values 1 | locus YDL005C, strain med2, hits give low values 0.968 | locus YDL035C, strain GPR1, hits give low values 0.931 | locus YDL040C, strain nat1, hits give low values 0.976 | locus YDL074C, strain BRE1, hits give low values 0.845 | locus YDL101C, strain DUN1, hits give low values 0.989 | locus YDL134C, strain PPH21, hits give low values 0.951 | locus YDL192W, strain arf1, hits give low values 0.983 | locus YDR001C, strain nth1, hits give low values 0.999 | locus YDR069C, strain doa4, hits give low values 0.985 | locus YDR101C, strain arx1, hits give low values 0.973 | locus YDR137W, strain rgp1, hits give low values 1.02 | locus YDR159W, strain sac3, hits give low values 0.898 | locus YDR162C, strain NBP2, hits give low values 0.958 | locus YDR195W, strain ref2 1.05 | locus YDR297W, strain sur2, hits give low values 0.981 | locus YDR318W, strain mcm21, hits give low values 1 | locus YDR334W, strain swr1, hits give low values 0.987 | locus YDR335W, strain msn5, hits give low values 0.999 | locus YDR388W, hits give low values 1.03 | locus YDR392W, strain spt3, hits give low values 0.838 | locus YDR502C, strain sam2, hits give low values 0.989 | locus YEL003W, strain gim4, hits give low values 0.937 | locus YEL037C, strain rad23, hits give low values 0.983 | locus YEL061C, strain CIN8 (second series), hits give low values 0.99 | locus YER015W, strain faa2, hits give low values 0.992 | locus YER016W, strain bim1, hits give low values 0.99 | locus YER110C, hits give low values 1.03 | locus YER111C, strain swi4, hits give low values 0.999 | locus YER155C, strain BEM2 (second series), hits give low values 0.924 | locus YER155C, strain BEM2, hits give low values 1.07 | locus YER167W, strain BCK2, hits give low values 1.01 | locus YFR010W, strain ubp6, hits give low values 0.973 | locus YGL078C, strain dbp3, hits give low values 1.03 | locus YGL086W, strain mad1, hits give low values 1.03 | locus YGL167C, strain pmr1, hits give low values 0.977 | locus YGL173C, strain kem1, hits give low values 0.976 | locus YGL227W, strain vid30, hits give low values 0.99 | locus YGL240W, strain doc1, hits give low values 0.896 | locus YGL248W, strain PDE1, hits give low values 0.97 | locus YGL253W, strain hxk2, hits give low values 0.922 | locus YGR078C, strain PAC10, hits give low values 0.91 | locus YGR135W, strain pre9, hits give low values 1.01 | locus YGR252W, strain gcn5, hits give low values 0.77 | locus YHR013C, strain ard1, hits give low values 0.966 | locus YHR027C, strain rpn1, hits give low values 1.02 | locus YHR079C, strain IRE1 (second series), hits give low values 1.03 | locus YHR094C, strain hxt1, hits give low values 1.03 | locus YHR129C, strain ARP1, hits give low values 1 | locus YHR142W, strain chs7, hits give low values 0.919 | locus YHR200W, strain rpn10, hits give low values 1.01 | locus YIL066C, strain RNR3, hits give low values 0.887 | locus YIL073C, strain SPO22, hits give low values 0.99 | locus YIL125W, strain kgd1, hits give low values 1.03 | locus YIR030C, strain dcg1, hits give low values 1.04 | locus YJL092W, strain hpr5, hits give low values 1 | locus YJL095W, strain BCK1 (second series), hits give low values 1 | locus YJL095W, strain BCK1, hits give low values 0.904 | locus YJL115W, strain asf1, hits give low values 0.985 | locus YJL129C, strain trk1, hits give low values 0.949 | locus YJL134W, strain LCB3, hits give low values 1.04 | locus YJL154C, strain vps35, hits give low values 1.01 | locus YJL164C, strain tpk1, hits give low values 0.983 | locus YJL166W, strain qcr8, hits give low values 0.917 | locus YJL168C, strain set2, hits give low values 1.03 | locus YJL187C, strain SWE1 (second series), hits give low values 0.958 | locus YJL187C, strain SWE1, hits give low values 0.999 | locus YKL068W, hits give low values 1.02 | locus YKL085W, strain MDH1 (second series), hits give low values 1.05 | locus YKL085W, strain MDH1, hits give low values 1.05 | locus YKL160W, strain elf1, hits give low values 0.972 | locus YKL190W, strain CNB1, hits give low values 1.03 | locus YKR001C, strain vps1, hits give low values 1.01 | locus YKR026C, strain gcn3, hits give low values 0.996 | locus YKR091W, strain srl3, hits give low values 0.995 | locus YLL001W, strain dnm1, hits give low values 1 | locus YLL026W, hits give low values 0.997 | locus YLL041C, strain sdh2, hits give low values 0.992 | locus YLR027C, strain aat2, hits give low values 0.973 | locus YLR039C, strain RIC1, hits give low values 1.06 | locus YLR058C, strain SHM2, hits give low values 0.987 | locus YLR102C, strain apc9, hits give low values 1.03 | locus YLR221C, strain rsa3, hits give low values 0.936 | locus YLR258W, strain gsy2, hits give low values 0.983 | locus YLR262C, strain YPT6 (second series), hits give low values 0.979 | locus YLR262C, strain YPT6, hits give low values 1.06 | locus YLR268W, strain sec22, hits give low values 0.94 | locus YLR342W, strain FKS1, hits give low values 0.923 | locus YLR357W, strain rsc2, hits give low values 0.947 | locus YLR370C, strain arc18, hits give low values 0.988 | locus YLR371W, strain rom2, hits give low values 1.03 | locus YLR384C, strain iki3, hits give low values 0.991 | locus YML016C, strain PPZ1, hits give low values 1.03 | locus YML032C, strain rad52, hits give low values 0.956 | locus YML120C, strain ndi1, hits give low values 0.995 | locus YML124C, strain tub3, hits give low values 1.04 | locus YMR058W, strain fet3, hits give low values 0.978 | locus YMR078C, strain ctf18, hits give low values 1.02 | locus YMR125W, strain sto1, hits give low values 1.01 | locus YMR129W, hits give low values 0.996 | locus YMR205C, strain PFK2, hits give low values 0.95 | locus YMR223W, strain ubp8, hits give low values 0.987 | locus YMR231W, strain pep5, hits give low values 0.949 | locus YMR307W, strain GAS1, hits give low values 0.775 | locus YNL067W, strain RPL9B, hits give low values 0.999 | locus YNL153C, strain GIM3, hits give low values 0.97 | locus YNL209W, strain ssb2, hits give low values 0.995 | locus YNL248C, strain rpa49, hits give low values 0.973 | locus YNL250W, strain rad50, hits give low values 1.04 | locus YNL271C, strain bni1, hits give low values 1.02 | locus YNL298W, strain CLA4, hits give low values 0.973 | locus YNL307C, strain MCK1, hits give low values 0.942 | locus YNL322C, strain KRE1 (second series), hits give low values 0.975 | locus YNL322C, strain KRE1, hits give low values 1.04 | locus YNR049C, strain mso1, hits give low values 0.982 | locus YNR052C, strain pop2, hits give low values 1.01 | locus YOL006C, strain TOP1, hits give low values 0.88 | locus YOL012C, strain htz1 0.776 | locus YOL147C, strain pex11, hits give low values 0.999 | locus YOR001W, strain rrp6, hits give low values 0.97 | locus YOR061W, strain CKA2, hits give low values 1.01 | locus YOR069W, strain VPS5, hits give low values 1.03 | locus YOR070C, strain gyp1, hits give low values 0.997 | locus YOR080W, strain dia2, hits give low values 0.979 | locus YOR083W, strain WHI5, hits give low values 0.972 | locus YOR106W, strain vam3, hits give low values 0.961 | locus YOR136W, strain idh2, hits give low values 1.01 | locus YOR144C, strain elg1, hits give low values 1.01 | locus YOR265W, strain rbl2, hits give low values 0.991 | locus YOR270C, strain vph1, hits give low values 0.821 | locus YOR290C, strain snf2, hits give low values 0.942 | locus YOR316C, strain cot1, hits give low values 1.03 | locus YPL051W, strain arl3, hits give low values 0.94 | locus YPL078C, strain atp4, hits give low values 1 | locus YPL106C, strain sse1, hits give low values 1.08 | locus YPL240C, strain hsp82, hits give low values 0.991 | locus YPR119W, strain clb2, hits give low values 1.04 | locus YPR141C, strain kar3, hits give low values 1.04 | locus YPR163C, strain tif3, hits give low values 0.965 | locus YPR167C, strain met16, hits give low values 1.03 | strain wtn01, hits give low values 0.956
